Myeloid diff 2 = induction of myeloid progenitor differentiation, primary screen, cell-based, flow cytometry, MLPCN library. ER-HoxA9 myeloid progenitors, lysozyme-GFP differentiation. calls only at 10 µM. actives 1% (n = 360,000);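 active = normalized GFP-positive differentiation at or above the plate's own cutoff, the solvent-only control mean plus 3 SD; inconclusive = no clear call, values can overlap the other calls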;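 note: cells exposed to compound for four days before flow analysis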
AGP1 TOR yeast = modulators of AGP1-GFP expression in yeast TOR pathway, primary screen, cell-based, multiplex flow cytometry, S. cerevisiae, MLPCN library; 3 h; GFP as percent of DMSO wells; GFP response vs DMSO, % at 10 µM; AID 2066, 2009; actives 0.02% (n = 320,000);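 active = GFP response relative to DMSO above a set limit, near screen average plus 3 SD, cut at about 150% in these data; inconclusive = fewer than 70 cells counted for the yeast strain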;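 note: median GFP channel fluorescence of the gated AGP1 strain per well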
RPL19A TOR yeast = RPL19A-GFP expression modulators in yeast, primary screen, cell-based, S. cerevisiae, multiplex flow cytometry, MLPCN. AID 2025, 2009. S. cerevisiae RPL19A-GFP strain, 3 h; stronger effect = lower value. percent response vs DMSO, % at 10 µM. actives 0.3% (n = 330,000);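 active = percent response vs DMSO below 50%; inconclusive = fewer than 70 events counted for the yeast strain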;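 note: median channel GFP fluorescence of the barcoded RPL19A-GFP strain; ratio of sample median GFP to plate DMSO average so 100% = DMSO; lower means less RPL19A-GFP as with rapamycin TOR inhibition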
LAP4-GFP MLPCN = modulators of LAP4-GFP expression in yeast, primary screen, S. cerevisiae, multiplex flow cytometry, MLPCN library. GFP response vs DMSO, % at 10 µM. 3 h; median GFP as percent of DMSO wells. actives 0.34% (n = 320,000);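 active = GFP response vs DMSO above a set limit, about the screen mean plus 3 SD, cut at about 150% in these data; inconclusive = under 70 cell events counted for the yeast strain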
MEP2-GFP yeast = modulators of MEP2-GFP levels in yeast, primary screen, S. cerevisiae, multiplex flow cytometry, MLPCN library; S. cerevisiae MEP2-GFP strain, 3 h; 100% = DMSO control level; GFP response vs DMSO, % at 10 µM; actives 0.51% (n = 330,000); AID 2016, 2009;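 active = GFP response versus DMSO above a set limit, roughly screen mean plus 3 SD, cut at about 180% in these data; inconclusive = fewer than 70 cells counted for a yeast strain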;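 note: median GFP fluorescence of the barcode-gated MEP2-GFP cells per well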
CIT2 TOR yeast = modulators of CIT2-GFP expression in yeast, primary screen, S. cerevisiae, GFP fusion, multiplex flow cytometry, MLPCN library. actives 0.065% (n = 320,000). S. cerevisiae CIT2-GFP strain, 3 h; 100 means same as DMSO wells. GFP response vs DMSO, % at 10 µM;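 active = GFP response relative to DMSO above a set limit, near the screen mean plus 3 SD, cut at about 150% in these data; inconclusive = Fewer than 70 cells measured for a yeast strain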;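 note: ratio of well median GFP fluorescence to mean of DMSO wells on the plate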
* = called active by the depositor; [ ] = dose if it differs, or a comment. Sampled rows, rich in hits. Any-hit rate of the full collection: about 1.8%.

How did COc1ccc(N(CC(=O)NCc2ccc(F)cc2)C(=O)CCC(=O)Nc2ccccn2)cc1 do in these assays?
AGP1 TOR yeast: 89.1; RPL19A TOR yeast: 93.6; LAP4-GFP MLPCN: 90.4; MEP2-GFP yeast: 91.7; CIT2 TOR yeast: 93.6

What do the screens show for `COc1ccc(CNC2CCCCC2C)c(OC)c1` (configuration not stated)?
Myeloid diff 2: inactive; AGP1 TOR yeast: 31.8; RPL19A TOR yeast: 45.3*[may fluoresce violet]; LAP4-GFP MLPCN: 90.7; MEP2-GFP yeast: 147.6; CIT2 TOR yeast: inconclusive

Results for CCCCOc1ccc(S(=O)(=O)Nc2ccc(NC(C)=O)cc2)cc1 ?
Myeloid diff 2: active; AGP1 TOR yeast: 97.5; RPL19A TOR yeast: 103.3; LAP4-GFP MLPCN: 96.1; MEP2-GFP yeast: 99.9; CIT2 TOR yeast: 94.5

How did CCCNC(=O)Cn1c(=O)/c(=C/c2ccc(-c3ccc([N+](=O)[O-])cc3)o2)s/c1=C\C(=O)C(C)(C)C do in these assays?
Myeloid diff 2: active

How did O=C(Cn1cnnn1)OCC(=O)c1ccc(Cl)s1 do in these assays?
Myeloid diff 2: active; AGP1 TOR yeast: 100.8; RPL19A TOR yeast: 97.7; LAP4-GFP MLPCN: 103.6; MEP2-GFP yeast: 95.8; CIT2 TOR yeast: 96.8

Results for COc1ccc(Br)cc1CNC(=O)CCCc1cn(C)c2ccccc12 ?
Myeloid diff 2: active; AGP1 TOR yeast: 102.1; RPL19A TOR yeast: 101.3; LAP4-GFP MLPCN: 101.3; MEP2-GFP yeast: 113.6; CIT2 TOR yeast: 97.7

Results for Cc1[nH]c(C)c(S(=O)(=O)N2CCN(c3ccccc3)CC2)c1C(=O)N1CCCCC1 ?
Myeloid diff 2: inactive; AGP1 TOR yeast: inconclusive; RPL19A TOR yeast: 47.3*[may fluoresce violet]; LAP4-GFP MLPCN: 116.5; MEP2-GFP yeast: 509.4*[may fluoresce violet]; CIT2 TOR yeast: inconclusive

What do the screens show for `Cc1ncc(C[n+]2csc(CCOC(=O)CC3C4CC5CC(C4)CC3C5)c2C)c(N)n1` (configuration not stated)?
Myeloid diff 2: inactive; AGP1 TOR yeast: 102.1; RPL19A TOR yeast: 101.7; LAP4-GFP MLPCN: 103.7; MEP2-GFP yeast: 104.8; CIT2 TOR yeast: 96.2

What do the screens show for `CS(=O)(=O)c1ccccc1-c1nnc(NC(=O)C2=COCCO2)o1`?
Myeloid diff 2: inactive; AGP1 TOR yeast: 118.4; RPL19A TOR yeast: 109.6; LAP4-GFP MLPCN: 104.0; MEP2-GFP yeast: 102.3; CIT2 TOR yeast: 111.9

What do the screens show for `COCC1CCN(c2nc3nonc3nc2N2CCSCC2)C1` (configuration not stated)?
Myeloid diff 2: inactive; AGP1 TOR yeast: 105.7; RPL19A TOR yeast: 101.0; LAP4-GFP MLPCN: 99.8; MEP2-GFP yeast: 106.2; CIT2 TOR yeast: 107.8

What do the screens show for `O=C(COC(=O)COc1ccc(Cl)cc1Cl)NC1CCCC1`?
Myeloid diff 2: inactive

Results for N#C/C(=C\c1c(Oc2ccccc2Cl)nc2ccccn2c1=O)C(=O)NC1CCS(=O)(=O)C1 (configuration not stated) ?
Myeloid diff 2: inactive; AGP1 TOR yeast: 82.5; RPL19A TOR yeast: 98.5; LAP4-GFP MLPCN: 95.9; MEP2-GFP yeast: 103.7; CIT2 TOR yeast: 97.7

What do the screens show for `Cc1ccc(Oc2ccc(OCC(=O)NC(C)C(=O)O)cc2)cc1` (configuration not stated)?
Myeloid diff 2: inactive; AGP1 TOR yeast: 100.9; RPL19A TOR yeast: 97.9; LAP4-GFP MLPCN: 97.0; MEP2-GFP yeast: 103.5; CIT2 TOR yeast: 100.9

Results for Nc1ncnc2c1ncn2[C@@H]1O[C@H](CO)[C@@H](O)[C@H]1O ?
Myeloid diff 2: active; AGP1 TOR yeast: 93.8; RPL19A TOR yeast: 98.2; LAP4-GFP MLPCN: 106.4; MEP2-GFP yeast: 92.5; CIT2 TOR yeast: 100.3

Results for CC(C)(C)c1ccc(O)c(N=Cc2cc(Br)ccc2O)c1 ?
Myeloid diff 2: inactive; AGP1 TOR yeast: 101.1; RPL19A TOR yeast: 99.4; LAP4-GFP MLPCN: 100.1; MEP2-GFP yeast: 93.8; CIT2 TOR yeast: 98.2

Results for Cc1ccc([N+](=O)[O-])cc1NCC(=O)NN ?
Myeloid diff 2: inactive; AGP1 TOR yeast: 20.5; RPL19A TOR yeast: 60.0; LAP4-GFP MLPCN: 95.1; MEP2-GFP yeast: 187.8*[may fluoresce violet]; CIT2 TOR yeast: inconclusive

How did CC(=O)c1cc2c(cc1NS(=O)(=O)c1ccccc1)OCO2 do in these assays?
Myeloid diff 2: inactive; AGP1 TOR yeast: 100.4; RPL19A TOR yeast: 101.5; LAP4-GFP MLPCN: 96.7; MEP2-GFP yeast: 99.3; CIT2 TOR yeast: 86.2

What do the screens show for `C=CCNC(=O)/C(=C\c1ccc(OC)cc1)NC(=O)c1ccc([N+](=O)[O-])cc1`?
Myeloid diff 2: inactive; AGP1 TOR yeast: 108.5; RPL19A TOR yeast: 112.9; LAP4-GFP MLPCN: 112.3; MEP2-GFP yeast: 144.2; CIT2 TOR yeast: 157.6*

What do the screens show for `CCCC(=O)N1CCCC1(C)C(=O)Nc1cc(OC)ccc1OC` (configuration not stated)?
Myeloid diff 2: inactive

How did COc1ccc(N2C[C@H](CSC)[C@@H](CC(=O)Nc3ccc(Br)cc3)C2=O)cc1 do in these assays?
Myeloid diff 2: inactive

Results for Cc1cc(C)n(Cc2ccc(C(=O)NN)o2)n1 ?
Myeloid diff 2: active; AGP1 TOR yeast: 100.0; RPL19A TOR yeast: 91.1; LAP4-GFP MLPCN: 107.9; MEP2-GFP yeast: 99.1; CIT2 TOR yeast: 96.5

How did Cc1c(NC(=O)/C=C/c2cn(-c3ccccc3)nc2-c2ccccc2)c(=O)n(-c2ccccc2)n1C do in these assays?
Myeloid diff 2: inactive; RPL19A TOR yeast: 63.8; LAP4-GFP MLPCN: 86.8; MEP2-GFP yeast: 175.1*[may fluoresce violet]; CIT2 TOR yeast: inconclusive

How did CC(=O)NS(=O)(=O)c1ccc(NS(=O)(=O)c2ccc3ccccc3c2)cc1 do in these assays?
Myeloid diff 2: inactive; AGP1 TOR yeast: 96.1; RPL19A TOR yeast: 102.8; LAP4-GFP MLPCN: 103.0; MEP2-GFP yeast: 110.8; CIT2 TOR yeast: 100.8

What do the screens show for `COc1ccc(/C=C2\SC(=S)N(CCC(=O)N3CCCCC3)C2=O)cc1`?
Myeloid diff 2: active; AGP1 TOR yeast: 93.6; RPL19A TOR yeast: 96.4; LAP4-GFP MLPCN: 96.5; MEP2-GFP yeast: 93.8; CIT2 TOR yeast: 96.8

What do the screens show for `CC(=O)c1ccc(-c2cnc3c(NC=O)cc(-c4ccc(N5CCN(C)CC5)cc4)cn23)cc1`?
Myeloid diff 2: inactive

How did COC(=O)c1ccc(/C=C2\SC(=S)N(CCCC(=O)N3CCOCC3)C2=O)cc1 do in these assays?
Myeloid diff 2: inactive
